Among all 320,000 compounds or so, about 7,600 (2.4%) were called active. Where a call stands in place of a potency, no number is given. About 3% were inconclusive and are not listed. The call rests on the fitted dose curve; in most records, active means well fitted activation curve with a large enough effect; inconclusive means small, poorly fitted or top-dose-only effect; inactive means no such curve, though single readings can be large or run the other way. The full list was thinned out, with actives kept by preference.
Assay: qHTS Assay for NPC1 Promoter Activators; further: nearly all actives have a fitted effect of over 60% in size
Settings: Huh7 NPC1 promoter luciferase reporter, 24 h; series mostly up to 9.22 µM
Excerpt: NIH Chemical Genomics Center [NCGC] NIH Molecular Libraries Probe Production centers Network [MLPCN] MLPCN Grant: MH089375-01A1 Assay Submitter (PI): Yiannis A. Ioannou NCGC Assay Overview: Niemann Pick Type C (NPC) is a rare neurodegenerative lipidosis that is characterized by lipid storage in the endosomal/lysosomal system. Treatment modalities for this devastating disease are currently non-existent due to the severe obstacles associated with accessing the central nervous system with proteins or genes. The majority of mutations causing NPC disease are missense mutations that are distributed throughout the length of the NPC1 protein, with the most prevalent being the I1061T allele. Although NPC1 mutant proteins may be functional, they are typically trapped in the ER due to misfolding. […] We have developed and optimized a cell based luciferase reporter assay in 1536 well format for the identification of up-regulators of the mutant NPC1 promoter.
The NPC1 promoter is cloned in front of the luciferase reporter gene, therefore NPC promoter activation results in luciferase expression. Frozen stock of the NPC1 promoter transfected Huh7 cells were obtained from the laboratory of Dr. Yiannis Ioannou (The Mount Sinai School of Medicine, New York, NY). Cells were propagated and maintained at NCGC in medium containing RPMI-1640 supplemented with 10% FBS, 2mM L-glutamine, and 50ug/ml penicillin/streptomycin. Cells were harvested in and plated for assays in OP-MEM I reduced-serum medium supplemented with 10% FBS. The Amplite luciferase reporter gene assay kit was purchased from ABD Bioquest and prepared/stored according to manufacturers recommendations. qHTS Assay Setup: 1.#Dispensed 5ul of Huh7 cells stably expressing NPC1-luciferase at a density of 1500 cells per well 1536-well plates. 2.#Incubate cells at 37C, 5% CO2, and 95% humidity for 2 hours. 3.#Transferred 23nl per well of compound in DMSO solution. 4.#Incubated at 37C, 5% CO2, and 95% humidity for 24 hours. 5.#Dispensed 3ul per well of Amplite reagent(ABD Bioquest) per well. 6.#Incubate at ambient for 10 minutes. 7.#Read using the luminescence protocol on the ViewLux plate reader (Perkin Elmer).
Potency means the concentration at half of the fitted maximal effect.

| Compound | Potency |
| --- | --- |
| Cc1nc(-c2ccc(NC(=O)c3cccs3)cc2)cs1 | 0.355 µM (active) |
| COc1ccc(OC)c(S(=O)(=O)n2c([N+](=O)[O-])cnc2C)c1 | inactive |
| O=C(NNC(=O)c1cccc(S(=O)(=O)Nc2ccc(Cl)cc2)c1)c1ccc(=O)[nH]c1 | inactive |
| Cc1cc(C)c2nc(NC(=O)C3CCCO3)sc2c1 (stereo unspecified) | 3.98 µM (active) |
| COCCN1CCN(C(=O)c2cc(COc3ccc(F)cc3Cl)on2)CC1 | inactive |
| CCC(C)N(C)C1CCN(C(=S)Nc2ccc(OC)cc2)CC1 (stereo unspecified) | inactive |
| C/C(=N\NC(=S)Nc1ccc(C)cc1)c1cc2ccccc2o1 | inactive |
| COC(=O)c1ccc(C23CC4(C2)[C@H](CN(Cc2cccnc2)[C@@H]4c2ccccc2)C3c2ccc(Cl)nc2)cc1 (stereo partly specified) | inactive |
| O=C(NNC(=O)C1CCC1)c1ccccc1 | inactive |
| NS(=O)(=O)c1ccc(CNC(=O)c2cccc(S(=O)(=O)N3CCc4ccccc43)c2)cc1 | inactive |
| O=C(Nc1ccccc1Cl)c1ccc2nsnc2c1 | 2.24 µM (active) |
| O=C(CNS(=O)(=O)c1ccc2c(c1)OCCCO2)N1CCN(c2ccc(F)cc2)CC1 | inactive |
| Cc1ccc(C)c(OCC(=O)NNC(=O)C2CCC2)c1 | inactive |
| CC(C)(C)OC(=O)NCCCCCNC(=O)c1nc[nH]c1C(=O)NCc1ccccc1 | inactive |
| CCOc1ccc(S(=O)(=O)N2CCC(C(=O)NCC(=O)Nc3cccc(Cl)c3C)CC2)cc1 | inactive |
| O=C(CCN1c2ccccc2Sc2ccccc21)Nc1ccccc1 | inactive |
| Cc1ccccc1C(=O)NC(=S)Nc1ccc(N2CCN(C(=O)c3ccccc3)CC2)cc1 | inactive |
| CC(C)c1ccc(Nc2nnc(SCC(=O)c3nnc(-c4ccccc4)o3)s2)cc1 | 3.98 µM (active) |
| CC(=O)c1sc(N)nc1C | inactive |
| CC(NC(=O)Nc1ccc2c(c1)OCO2)c1ccncc1 (stereo unspecified) | inactive |
| CN1CCN(S(=O)(=O)c2cccc(C(=O)Nc3sccc3C#N)c2)CC1 | inactive |
| Cc1ccccc1OCCC(=O)OCC(=O)NCCc1ccc(S(N)(=O)=O)cc1 | inactive |

| Compound | Potency |
| --- | --- |
| O=C(CN1CCCSc2ccccc21)N1CCN(S(=O)(=O)c2ccccc2)CC1 | inactive |
| CC(OC(=O)c1cc2ccccc2o1)C(=O)Nc1ccc(N2CCOCC2)cc1 (stereo unspecified) | inactive |
| COc1ccc(NC(=S)N2CCCC(CO)C2)c(OC)c1 (stereo unspecified) | inactive |
| Cc1ccc(S(=O)(=O)N(C)C)cc1NC(=O)C(C)OC(=O)c1ccc2ccccc2n1 (stereo unspecified) | inactive |
| COc1ccc(S(=O)(=O)N2CCOCC2)cc1NC(=O)c1ccc(OCC(C)C)c(OC)c1 | inactive |
| O=C(Nc1cc(C(F)(F)F)ccc1Cl)c1cc(C2CC2)on1 | inactive |
| CCOc1ccc(N/C=C/C(=O)c2ccccc2)cc1 | 0.316 µM (active) |
| CCOc1ccccc1-c1cc(C(=O)N2CCOCC2)c2ccccc2n1 | inactive |
| CCc1nc(SCC(=O)NNC(=O)c2ccc(C)cc2)c2ccccc2n1 | inactive |
| O=C(COC(=O)c1ccc(O)cc1O)NNC(=O)c1cccs1 | inactive |
| C=CCC(NC(=O)Cc1ccccc1)C(=O)NCCC (stereo unspecified) | inactive |
| Cc1nn(Cc2ccccc2)c(C)c1C(=O)NCCCN1CCCC1=O | inactive |
| COc1ccc(C(=O)CSc2nc(C)cc(C)n2)cc1[N+](=O)[O-] | inactive |
| CN(CC(=O)Nc1ccc(Cl)cc1)CC(=O)Nc1cccc2ccccc12 | inactive |
| CC(C)(CNC(=O)CNC(=O)C1CCCCC1)N1CCOCC1 | inactive |
| O=c1c(-c2ccccc2)coc2cc(O)ccc12 | 3.16 µM (active) |
| Cn1c(=O)c(C(=O)Nc2ncccn2)c(O)c2ccccc21 | 2.82 µM (active) |
| CCc1cc(C(N)=O)c(NC(=O)c2ccc(OC)cc2)s1 | inactive |
| O=C(/C=C/c1ccc(Cl)cc1)Nc1ccc(S(=O)(=O)Nc2ncccn2)cc1 | inactive |
| NC(=O)COC(=O)c1sc2cc(F)ccc2c1Cl | inactive |
| COc1cccc(/C=C/c2ccc3ccccc3n2)c1OC(C)=O | 1 µM (active) |
| O=C(COC(=O)c1cccc(Cl)c1)NC1CCCCCCC1 | inactive |

| Compound | Potency |
| --- | --- |
| CSc1ccccc1OCc1cc(C(=O)N2C[C@H]3CC[C@H]2C3)no1 | 2.82 µM (active) |
| CC(C)CC(=O)NC(=S)NCc1ccccc1 | inactive |
| COc1cccc(NC(=O)COC(=O)/C=C/c2ccco2)c1 | inactive |
| O=C(Nc1ccccc1)c1ccc2c(c1)OCCCO2 | 0.501 µM (active) |
| Cc1ccc(S(=O)(=O)Nc2nc(C)cc(N/N=C/c3ccc(O)cc3)n2)cc1 | inactive |
| Nc1ccn(C2CC(O)C(CO)O2)c(=O)n1 (stereo unspecified) | inactive |
| COc1ccc(S(=O)(=O)Nc2cc(C)on2)cc1NC(C)=O | inactive |
| O=S(=O)(c1cccc(S(=O)(=O)N2CCC(n3nnc4ccccc43)CC2)c1)N1CCCCC1 | inactive |
| COc1ccc(C2(C)ON(c3ccccc3C(F)(F)F)C2=O)cc1 (stereo unspecified) | inactive |
| Cc1cccnc1CC(C)NC(=O)c1cc(COc2cncc(Cl)c2)on1 (stereo unspecified) | inactive |
| COc1cc(C(=O)OCc2ccc([N+](=O)[O-])cc2)cc(OC)c1OC | inactive |
| Cc1nnc(NC(=O)/C=C/c2ccco2)s1 | 2.51 µM (active) |
| COc1ccc(C(=O)NNC(=O)c2cnccn2)cc1[N+](=O)[O-] | inactive |
| CCOC(=O)N1CCN(C(=O)COC(=O)c2cccc(S(C)(=O)=O)c2)CC1 | inactive |
| C1=C(CCNc2ncnc3c2cnn3-c2ccccc2)CCCC1 | 1.78 µM (active) |
| COc1ccccc1OCCNC(=O)C(CCSC)NC(=O)COc1ccccc1 (stereo unspecified) | inactive |
| COc1ccc(NC(=O)C2COc3ccccc3O2)cc1 (stereo unspecified) | 2.82 µM (active) |
| CN(CCOc1ccccc1)C(=O)c1cc(-c2ccco2)nc2ccccc12 | inactive |
| CCCCN(C(=O)c1nn(C)c(=O)c2ccccc12)c1c(N)n(CCC)c(=O)[nH]c1=O | inactive |
| CN1CCN(c2ccc(NC(=O)c3ccc4c(c3)[nH]c(=O)n4Cc3ccc(F)cc3)cc2)CC1 | inactive |
| Cc1ccc(SCCC(=O)NCc2ccccn2)cc1 | inactive |
| c1ccc(CN=C2Nc3ccccc3CS2)nc1 | 2.51 µM (active) |

| Compound | Potency |
| --- | --- |
| COC(=O)CNS(=O)(=O)c1ccc(Cc2ccc(S(=O)(=O)NCC(=O)OC)cc2)cc1 | 0.631 µM (active) |
| Cc1ccc(NC(=O)c2csc3c2CCCC3)cc1 | 2.82 µM (active) |
| COC(=O)c1cc(Oc2ccc(S(=O)(=O)N3CCOCC3)cc2[N+](=O)[O-])cc(C(=O)OC)c1 | inactive |
| c1csc(-c2cn3c(n2)SCC3)c1 | inactive |
| CC1(C)O[C@@H]2[C@H](O1)[C@@H](CO)O[C@H]2n1c(N2CCCCC2)nc2c(N)ncnc21 | inactive |
| CC(C)N(C(=O)CN1CCN(S(=O)(=O)c2ccc(Br)s2)CC1)C(C)C | inactive |
| Cc1csc2nc(COC(=O)c3cccc(N(C)C)c3)cc(=O)n12 | 1.41 µM (active) |
| O=C(CN(c1cc(C(F)(F)F)ccc1Cl)S(=O)(=O)c1ccccc1)NCc1cccnc1 | inactive |
| COc1ccc(CCC(=O)N2CCN(S(=O)(=O)c3ccc(OC)cc3)CC2)cc1 | inactive |
| CCOc1ccc(C(=O)NCC(=O)N2CCN(c3ccc(C(F)(F)F)cn3)CC2)cc1 | inactive |
| COc1cccc(C(=O)Nc2ccc(N3CCN(C(=O)c4ccco4)CC3)cc2)c1 | inactive |
| CN(C(=O)Cn1nnc(-c2ccc(F)cc2)n1)C1CCS(=O)(=O)C1 (stereo unspecified) | inactive |
| CO[C@H]1[C@@H]2C=CO[C@@H](O[C@H]3O[C@@H](CO)[C@H](O)[C@@H](O)[C@@H]3O)[C@@H]2[C@@]2(CO)O[C@@H]12 | inactive |
| CCN(CC)c1ccc(C(=O)N/N=C/c2ccc(N3CCOCC3)cc2)cc1 | inactive |
| CCc1c(C)nc2cc(C)[nH]n2c1=O | inactive |
| CCc1ccccc1NC(=O)CSc1nnc(-c2ccncc2)o1 | inactive |
| Cc1cccc(-c2oc3ccc(-c4ccc5c(c4)OCO5)cc3c2C#Cc2cncn2C)c1 | inactive |
| C/C(CC(=O)Nc1cccc(F)c1)=N\NC(=O)C(=O)NC1CCCCC1 | inactive |
| O=C(Nc1ccccc1)N1CCC(C(=O)N2CCN(Cc3ccccc3)CC2)CC1 | inactive |
| CCOC(=O)CSc1nnc(NC(=O)c2cccc(S(=O)(=O)N3CCCC3)c2)s1 | inactive |
| COc1ccc(S(=O)(=O)N2CCN(CC(=O)N3c4ccccc4CC3C)CC2)cc1OC (stereo unspecified) | inactive |
| O=C(c1cc(-c2cccs2)on1)N1CCCCC1 | 1 µM (active) |

| Compound | Potency |
| --- | --- |
| COc1ccc(NC(=S)N2CCc3cc(OC)c(OC)cc3C2)cc1 | inactive |
| COc1ccc(-c2nnc3n2CCCCC3)cc1 | inactive |
| O=C(/C=C/c1ccccc1)Nc1nnc(SCC(=O)c2ccc3ccccc3c2)s1 | inactive |
| C=CCc1c(C)nc2cc(-c3ccccc3)[nH]n2c1=O | 1.78 µM (active) |
| COc1cccc(-c2nc3cc(C)ccc3o2)c1 | 3.16 µM (active) |
| Nc1c(C(=O)NCc2ccccc2)sc2nc3c(cc12)C(=O)CCC3 | inactive |
| Cc1ccc(C)c(C(C)NC(=O)C2CCCO2)c1 (stereo unspecified) | inactive |
| N#Cc1ccc(C2N=C(c3ccccc3)NO2)cc1 (stereo unspecified) | 1.26 µM (active) |
| COc1ccc(N2C(=O)/C(=C\c3ccco3)N=C2SCC(N)=O)cc1Cl | inactive |
| CCN(CC)S(=O)(=O)c1cc(C(=O)Nc2ccccn2)ccc1C | 2.24 µM (active) |
| CC(=O)c1cccc(S(=O)(=O)N2CCC(n3nnc4cc(F)ccc43)CC2)c1 | inactive |
| Cc1cc(C)nc(Nc2ncn[nH]2)n1 | inactive |
| O=C(O[C@@H]1[C@H](Cc2ccccc2)NS(=O)(=O)[C@H]2C[C@@H]3C=C[C@]12O3)c1ccccc1Br | inactive |
| C/C(=N\Nc1nc(Nc2ccccc2)nc(N2CCOCC2)n1)c1cccs1 | inactive |
| Cc1ccc(-n2c(SCC(=O)N3CCC(C(=O)O)CC3)nc3ccccc3c2=O)cc1C | 3.55 µM (active) |
| CN1CCN(c2ccc(NC(=O)c3ccccc3)cc2)CC1 | 2.51 µM (active) |
| CC(=O)c1sc(NC(=O)C2=NN(c3ccccc3)C(=O)CC2)nc1C | inactive |
| O=C(c1cc(-c2ccc(Cl)cc2)on1)N1CCN(c2ccccc2)CC1 | inactive |
